# Data published in PubChem BioAssay.
# Where “and” joins values, the source holds several entries; their conditions need not be identical. Equal entries are not always repeated. Calls of active or inactive are those of the source. Unless noted, no stated cut-off is given here; in the data, active means inhibition above about 80%; inactive means the rest.
# How the values were obtained:
# [1] = LFS_MB_P medulloblastoma growth inhibition, cell-based, chromothripsis tumors, cisplatin or BGB combos (AID 1671449); details: LFS_MB_P medulloblastoma cells;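 further: cells exposed for 96 hours; 0% = vehicle DMSO and 100% = killing by high DMSO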
# [2] = HDN33 neuroblastoma growth inhibition, cell-based, chromothripsis tumors, cisplatin or BGB combos (AID 1671450); details: HDN33 neuroblastoma cells, stronger effect = higher value;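 further: cells exposed to compound for four days; 0% = vehicle DMSO and 100% = cell killing by high DMSO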
# [3] = ICB984 medulloblastoma cell growth inhibition, synergistic combos for chromothripsis tumors, cisplatin or BGB combos (AID 1671451; call rule not given here;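 further: cells exposed for 96 hours before readout; 0% = vehicle DMSO and 100% = killing by high DMSO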); details: ICB984 medulloblastoma cells, drug combinations, stronger effect = higher value
# [4] = LFS_MB_1R medulloblastoma cell growth inhibition, synergistic combos for chromothripsis tumors, cisplatin or BGB combos (AID 1671452); details: LFS_MB_1R medulloblastoma cells, stronger effect = higher value;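 further: cells exposed for 96 hours before readout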
# [5] = HTB85 osteosarcoma cell growth inhibition, synergistic combos for chromothripsis tumors, BGB or cisplatin IC20 combos (AID 1671453); details: HTB85 osteosarcoma cells, drug combinations, stronger effect = higher value;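 further: cells exposed for 96 hours before readout; 0% = vehicle DMSO and 100% = high DMSO killing control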
# [6] = CRL2098 osteosarcoma cell growth inhibition, synergistic combos for chromothripsis tumors, BGB or cisplatin IC20 combos (AID 1671454); details: CRL2098 osteosarcoma cells, drug combinations, stronger effect = higher value;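 further: cells exposed for 96 h before readout; 0% = vehicle DMSO and 100% = killing by high DMSO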
# [7] = HD-MB03 medulloblastoma cell growth inhibition, synergistic combos for chromothripsis tumors, BGB or cisplatin IC20 combos (AID 1671455; in the data active means inhibition above about 83%;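 further: 0% = vehicle DMSO and 100% = high DMSO as cytotoxic control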); details: HD-MB03 medulloblastoma cells, stronger effect = higher value
# [8] = UWB1.289 ovarian carcinoma cell growth inhibition, synergistic combos for chromothripsis tumors, BGB or cisplatin combos (AID 1671456); details: UWB1.289 ovarian carcinoma cells, stronger effect = higher value;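 further: cells exposed to compound for four days; 0% = vehicle DMSO and 100% = killing by high DMSO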
# [9] = LFS_MB_2R medulloblastoma cell growth inhibition, synergistic combos for chromothripsis tumors, cisplatin combos (AID 1671457); details: LFS_MB_2R medulloblastoma cells, stronger effect = higher value;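 further: cells exposed to compound for four days before readout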
# [10] = MDA-MB-436 breast carcinoma cell growth inhibition, synergistic combos for chromothripsis tumors, BGB or cisplatin combos (AID 1671458; call rule not given here;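 further: cells exposed for 96 hours; 0% = vehicle DMSO and 100% = killing by high DMSO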); details: MDA-MB-436 breast carcinoma growth inhibition, drug combinations, stronger effect = higher value
# [11] = UWB1.289_BRCA1 ovarian cancer growth, cell-based, BGB or cisplatin combinations (AID 1671459); details: UWB1.289 BRCA1 ovarian carcinoma, drug combinations, stronger effect = higher value
# [12] = human astrocyte viability loss, single and combined drugs, cytotoxicity control for chromothriptic childhood tumor combination screen, cell-based, BGB or cisplatin IC20 combos (AID 1671460); details: Human astrocytes, drug combinations, stronger effect = higher value;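 further: cells exposed to compounds for 96 hours before viability readout; 0% = vehicle and 100% = killing control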
# [13] = growth inhibition of BT084 medulloblastoma cells, cell-based, ICGC_MB145, cisplatin and BGB IC40 combos (AID 1671461); details: drug combinations, stronger effect = higher value;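 further: cells exposed to drugs for 96 hours; 0% = vehicle DMSO and 100% = high DMSO full killing control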
# [14] = growth inhibition of RCMB18 medulloblastoma cells, cell-based, cisplatin and BGB IC40 combos (AID 1671462); details: stronger effect = higher value;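 further: cells exposed to compound for four days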
# [15] = growth inhibition of CRL1545 osteosarcoma cells, cell-based, cisplatin and BGB IC20 combos (AID 1671464); details: stronger effect = higher value;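 further: cells exposed to compound for 96 hours before readout; 0% = vehicle DMSO and 100% = high DMSO killing control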
# [16] = at 0.5 µM, stronger effect = higher value
# [17] = measured here: combination with BGB IC20, at 0.005 µM
# [18] = measured here: combination with BGB IC40, at 0.005 µM
# [19] = measured here: combination with BGB IC40, at 0.05 µM
# [20] = measured here: combination with cisplatin, at 0.5 µM, stronger effect = higher value
# [21] = measured here: combination with cisplatin, at 5 µM, stronger effect = higher value
# [22] = measured here: with BGB IC20 combination, at 0.5 µM
# [23] = measured here: with cisplatin IC20 combination, at 0.5 µM
# [24] = measured here: 5 uM single agent, at 5 µM
# [25] = measured here: combination with cisplatin, at 0.5 µM
# [26] = measured here: combination with cisplatin, at 5 µM
# [27] = measured here: with BGB IC20, at 0.5 µM
# [28] = measured here: with BGB IC20, at 5 µM
# [29] = measured here: with cisplatin IC20, at 0.5 µM
# [30] = measured here: with cisplatin IC20, at 5 µM
# [31] = measured here: combination with BGB at IC20, at 0.5 µM
# [32] = measured here: combination with cisplatin at IC20, at 0.5 µM
# [33] = measured here: combo with BGB at IC20, at 0.5 µM
# [34] = measured here: combo with cisplatin at IC20, at 0.5 µM
# [35] = measured here: inhibition with BGB combination, at 0.05 µM
# [36] = measured here: inhibition with cisplatin combination, at 0.05 µM
# [37] = measured here: BGB combination, at 0.5 µM
# [38] = measured here: BGB combination, at 5 µM
# [39] = measured here: cisplatin combination, at 0.5 µM
# [40] = measured here: cisplatin combination, at 5 µM
# [41] = BGB combination, concentration series, at 5 µM
# [42] = cisplatin combination, concentration series, at 5 µM
# [43] = measured here: combo with BGB IC20, at 0.5 µM
# [44] = measured here: combo with cisplatin IC20, at 0.5 µM
# [45] = cisplatin combination, at 0.5 µM
# [46] = measured here: BGB IC40 combination 0.05 uM, at 0.05 µM
# [47] = measured here: BGB IC40 combination, at 0.05 µM
structure (smiles),measurement,setting,value
CCCCCCCCCC(=O)N[C@@H](Cc1c[nH]c2ccccc12)C(=O)N[C@@H](CC(N)=O)C(=O)N[C@@H](CC(=O)O)C(=O)NC1C(=O)NCC(=O)N[C@@H](CCCN)C(=O)N[C@@H](CC(=O)O)C(=O)N[C@H](C)C(=O)N[C@@H](CC(=O)O)C(=O)NCC(=O)N[C@H](CO)C(=O)N[C@@H](C(C)CC(=O)O)C(=O)N[C@@H](CC(=O)c2ccccc2N)C(=O)OC1C (stereo partly specified),inhibition,[1]; [16],-27.6% (inactive) and -32.6% (inactive)
same,inhibition,[1]; [17],1.22% and 8.36%
same,inhibition,[1]; [18],-33.3% and -6.15%
same,inhibition,[1]; [19],-27.1% and -21.6%
same,inhibition,[1]; [20],-42.5% and -64.3%
same,inhibition,[1]; [21],-23.7% and -0.57%
same,inhibition,"[2]; BGB combo, at 5 µM",-9.1% and -17.9%
same,inhibition,[2]; at 0.5 µM,-7.65% (inactive) and -14% (inactive)
same,inhibition,"[2]; cisplatin combo, at 5 µM",17.9% and -21%
same,inhibition,[2]; [22],-19% and -14.2%
same,inhibition,[2]; [23],5.61% and -17.4%
same,inhibition,"[2]; single agent, at 5 µM",5.14% and 4.37%
same,inhibition,"[3]; BGB IC20 combo, at 0.005 µM",-14.8% and 0.272%
same,inhibition,"[3]; BGB IC40 combo, at 0.005 µM",-10.2% and -12.9%
same,inhibition,"[3]; BGB IC40 combo, at 0.05 µM",-9.03% and -26.8%
same,inhibition,[3]; at 0.5 µM,-38.5% (inactive) and -18.4% (inactive)
same,inhibition,"[3]; cisplatin combo, at 0.05 µM",-12.1% and -31.4%
same,inhibition,"[3]; cisplatin combo, at 0.5 µM",-42.4% and -16.6%
same,inhibition,"[3]; cisplatin combo, at 5 µM",-27.4% and -22.6%
same,inhibition,[3]; [24],-18.7% and 2.31%
same,inhibition,[4]; at 0.5 µM,-6.57% (inactive) and -6.58% (inactive)
same,inhibition,[4]; [19],-2.79% and -15.2%
same,inhibition,[4]; [25],7.06% and -22.9%
same,inhibition,[4]; [26],-14.1% and 4.93%
same,inhibition,[5]; at 0.5 µM,-0.19% (inactive) and -22.1% (inactive)
same,inhibition,[5]; [27],1.21% and -18.4%
same,inhibition,[5]; [28],41% and -9.81%
same,inhibition,[5]; [29],-11.7% and -35.1%
same,inhibition,[5]; [30],-35% and -23.5%
same,inhibition,"[5]; single agent, at 5 µM",-14.9% and -5.13%
same,inhibition,[6]; at 0.5 µM,-34.4% (inactive) and -31.7% (inactive)
same,inhibition,[6]; [31],-39.7% and -27.2%
same,inhibition,[6]; [32],-14% and -62.4%
same,inhibition,[7]; at 0.5 µM,-9.94% (inactive) and -8.88% (inactive)
same,inhibition,[7]; [33],-6.42% and -16.2%
same,inhibition,[7]; [34],-14.7% and -5.25%
same,inhibition,[8]; at 0.5 µM,10.2% (inactive) and 12.2% (inactive)
same,inhibition,[8]; [35],-9.69% and -2.7%
same,inhibition,[8]; [36],-15.8% and -25.8%
same,inhibition,[9]; at 0.5 µM,-23.5% (inactive) and -6.81% (inactive)
same,inhibition,[9]; [25],-31.3% and -1.96%
same,inhibition,[9]; [26],-80.2% and 9.2%
same,inhibition,[10]; at 0.5 µM,-16.9% (inactive) and 1.2% (inactive)
same,inhibition,[10]; [37],-8.45% and 11.2%
same,inhibition,[10]; [38],-21.2% and 5.73%
same,inhibition,[10]; [39],-33.4% and -3.35%
same,inhibition,[10]; [40],-35% and -1.3%
same,inhibition,[11]; [41],0.446% and -9.8%
same,inhibition,[11]; at 0.5 µM,-0.18% (inactive) and -1.59% (inactive)
same,inhibition,[11]; [42],29.6% and 3.48%
same,inhibition,[12]; at 0.5 µM,-6.51% (inactive) and -21.5% (inactive)
same,inhibition,[12]; [43],-8.41% and -24.6%
same,inhibition,[12]; [44],-7.76% and -27.2%
same,inhibition,[13]; at 0.5 µM,-50.8% (inactive) and -0.72% (inactive)
same,inhibition,[13]; [45],-32.6% and -11.3%
same,inhibition,"[13]; cisplatin combination, at 5 µM",-30.3% and -7.6%
same,inhibition,[13]; [46],-7.72% and 14.6%
same,inhibition,"[13]; single agent, at 5 µM",-22.5% and -17.6%
same,inhibition,[14]; at 0.5 µM,-14.5% (inactive) and -23% (inactive)
same,inhibition,"[14]; cisplatin combo, at 5 µM",-29.9% and -45.9%
same,inhibition,[14]; [47],-12.3% and 4.76%
same,inhibition,[14]; [25],-0.362% and -63.9%
same,inhibition,"[14]; single agent, at 5 µM",-26.6% and -8.51%
same,inhibition,[15]; at 0.5 µM,12.4% (inactive) and 0.47% (inactive)
same,inhibition,[15]; [22],12.1% and 6.43%
same,inhibition,[15]; [23],10.6% and -4.18%
same,inhibition,"[15]; single agent, at 0.05 µM",-15.3% and 8.61%
same,inhibition,"[15]; single agent, at 5 µM",20.8% and -15.6%
Cc1ccc([N+](=O)[O-])cc1S(=O)(=O)N(C)/N=C\c1cnc2ccc(Br)cn12,inhibition,[1]; [16],61.9% (inactive)
same,inhibition,[1]; [17],-13.3%
same,inhibition,[1]; [18],-40.2%
same,inhibition,[1]; [19],-31.8%
same,inhibition,[1]; [20],56.3%
same,inhibition,[1]; [21],118%
same,inhibition,"[2]; BGB combo, at 5 µM",99.2%
same,inhibition,[2]; at 0.5 µM,94.3% (active)
same,inhibition,"[2]; cisplatin combo, at 5 µM",99.5%
same,inhibition,[2]; [22],94%
same,inhibition,[2]; [23],93.5%
same,inhibition,"[2]; single agent, at 5 µM",99.5%
same,inhibition,"[3]; BGB IC20 combo, at 0.005 µM",97.1%
same,inhibition,"[3]; BGB IC40 combo, at 0.005 µM",95.5%
same,inhibition,"[3]; BGB IC40 combo, at 0.05 µM",97.1%
same,inhibition,[3]; at 0.5 µM,-13.8% (inactive)
same,inhibition,"[3]; cisplatin combo, at 0.05 µM",97%
same,inhibition,"[3]; cisplatin combo, at 0.5 µM",-12.8%
same,inhibition,"[3]; cisplatin combo, at 5 µM",-10.7%
same,inhibition,[3]; [24],-35%
same,inhibition,[4]; at 0.5 µM,97.7% (active)
same,inhibition,[4]; [19],22.2%
same,inhibition,[4]; [25],94.2%
same,inhibition,[4]; [26],99.5%
same,inhibition,[5]; at 0.5 µM,95.7% (active)
same,inhibition,[5]; [27],97.6%
same,inhibition,[5]; [28],99.7%
same,inhibition,[5]; [29],99.5%
same,inhibition,[5]; [30],99.8%
same,inhibition,"[5]; single agent, at 5 µM",99.8%
same,inhibition,[6]; at 0.5 µM,94.2% (active)
same,inhibition,[6]; [31],89.1%
same,inhibition,[6]; [32],96.8%
same,inhibition,[7]; at 0.5 µM,92.1% (active)
same,inhibition,[7]; [33],88.3%
same,inhibition,[7]; [34],94.9%
same,inhibition,[8]; at 0.5 µM,64.8% (inactive)
same,inhibition,[8]; [35],-16.8%
same,inhibition,[8]; [36],-30.8%
same,inhibition,[9]; at 0.5 µM,89.4% (active)
same,inhibition,[9]; [25],92.7%
same,inhibition,[9]; [26],91.4%
same,inhibition,[10]; at 0.5 µM,79.4% (inactive)
same,inhibition,[10]; [37],72.5%
same,inhibition,[10]; [38],55.5%
same,inhibition,[10]; [39],86.1%
same,inhibition,[10]; [40],74.6%
same,inhibition,[11]; [41],89.5%
same,inhibition,[11]; at 0.5 µM,74.9% (inactive)
same,inhibition,[11]; [42],96.2%
same,inhibition,[12]; at 0.5 µM,80.6% (active)
same,inhibition,[12]; [43],72.4%
same,inhibition,[12]; [44],82.6%
same,inhibition,[13]; at 0.5 µM,-3% (inactive)
same,inhibition,[13]; [45],-27.5%
same,inhibition,"[13]; cisplatin combination, at 5 µM",-30.7%
same,inhibition,[13]; [46],-4.87%
same,inhibition,"[13]; single agent, at 5 µM",-15.9%
same,inhibition,[14]; at 0.5 µM,67.8% (inactive)
same,inhibition,"[14]; cisplatin combo, at 5 µM",70%
same,inhibition,[14]; [47],19.8%
same,inhibition,[14]; [25],52.5%
same,inhibition,"[14]; single agent, at 5 µM",76%
same,inhibition,[15]; at 0.5 µM,98% (active)
same,inhibition,[15]; [22],98.1%
same,inhibition,[15]; [23],97.9%
same,inhibition,"[15]; single agent, at 0.05 µM",-77.2%
same,inhibition,"[15]; single agent, at 5 µM",100%
